Measured values reported in PubChem BioAssay (NCI).
The panel holds about 83,000 compounds, 20% with a hit somewhere; the sample as a whole holds those more often.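 How to read the values: 0–100, growth inhibition (40 = 60% inhibited); 0, no net growth; -100 to 0, cell death (-40 = 40% of starting cells died; -100 = all dead).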 Active and inactive are the calls of the source. How the source made its calls: active means growth percent below 10; inactive means the rest.

The molecules below were run on SR leukemia (assay: NCI-60 one-dose screen, 48 h (100 = growth as untreated, 0 = no growth, -100 = all killed)). Conditions: 10 µM.

SMILES | growth
O=C(NO)c1ccc(-c2nc3ccc4[nH]ncc4c3c3c2CCCC3)cc1 | -13.8% (active)
O=C(CNc1nc(-c2ccccc2)cs1)Nc1ccc(Cl)cc1 | -18.7% (active)
COc1cc2c3c(n(CCCN4CCOCC4)c(=O)c2cc1OC)-c1nc2c(cc1C3=O)OCO2 | 12.5% (inactive)
Cc1ccc(/C=C/C(=O)c2ccc(NC(=O)CSc3nnc(-c4c[nH]c5ccccc45)n3-c3ccccc3)cc2)c(C)c1 | 41.6% (inactive)
O=C(CN1CCN(c2ncnc3c2cnn3-c2ccccc2)CC1)Nc1nncs1 | -28.9% (active)
CC(=O)Oc1ccccc1C(=O)Oc1ccc(C(=O)/C=C/c2ccncc2)cc1 | 7.37% (active)
O=C(NC(=S)N1CCN(c2ncnc3c2cnn3-c2ccccc2)CC1)c1ccc(Cl)cc1 | 13.9% (inactive)
C/C(=N\N=C\c1ccc(N(C)C)cc1)c1ccc2c(c1)Nc1ccccc1S2 | 50% (inactive)
COC(=O)C[C@](O)(CCCC(C)(C)O)C(=O)O[C@H]1C(OC)=C[C@@]23CCC(=O)N2CCc2cc4c(cc2[C@@H]13)OCO4 | 80.6% (inactive)
CN1CCN(Cc2ccc(NC(=O)c3cncc(C#Cc4cnc5ccc(N[C@H]6CCOC6)nn45)c3)cc2C(F)(F)F)CC1 | -21.7% (active)
CCOc1ccc(/C=N/NC(=O)Cn2nc(Cc3ccc([N+](=O)[O-])cc3)c3onc(C)c3c2=O)cc1 | 62.7% (inactive)
CN1CCN(c2ccc(C(=O)/C=C/c3ccc(OC(F)F)cc3)cc2)CC1 | 6.8% (active)
COc1ccc(C2N(c3ccc(Br)cc3)N=C(C(C)=O)N2[C@H]2[C@H](OC(C)=O)O[C@H](COC(C)=O)[C@@H](OC(C)=O)[C@@H]2OC(C)=O)cc1 (some centres undefined) | 75.9% (inactive)
CCOC(=O)C1=C(N)N(c2ccccc2)C2=C(C(=O)CC(C)(C)C2)C1c1ccc(Cl)cc1 (centres undefined) | 13.1% (inactive)
CCCn1c(=O)c2[nH]c(-c3ccc(OCc4nc5ccc(F)cc5[nH]4)cc3)nc2n(CCC)c1=O | 11.8% (inactive)
Cc1ccc(/C(CSc2nnc(-c3c[nH]c4ccccc34)n2-c2ccccc2)=N/O)cc1 | 9.79% (active)
CN1CCN(c2ccc(C(=O)/C=C/c3cc(C(F)(F)F)ccc3Cl)cc2)CC1 | 1.37% (active)
COc1ccc(C(=O)Nc2sc3c(c2C#N)CCC(=O)C3)cc1C(F)(F)F | 0.622% (active)
Cc1ccc(/C=C/C(=O)c2ccc(NC(=O)CSc3nnc(-c4c[nH]c5ccccc45)n3-c3ccccc3)cc2)cc1 | 72.4% (inactive)

SMILES | growth
COc1ccc(Nc2nc(N)n(Cc3cccc(Br)c3)n2)cc1 | 12.6% (inactive)
O=C1CCC(N2Cc3cc(NC(=O)COc4ccccc4)ccc3C2=O)C(=O)N1 (centres undefined) | 73.1% (inactive)
O=C(/C=C/Nc1ccccc1)c1ccc2c(c1)Nc1ccccc1S2 | 87.8% (inactive)
COc1cc2c(c(OC)c1OC)C(=O)CC(c1cccc(NC(=O)c3cccc(N)c3)c1)O2 (centres undefined) | 47.7% (inactive)
Cc1noc2c(Cc3ccc([N+](=O)[O-])cc3)nn(CC(=O)N/N=C/c3ccc(Br)cc3)c(=O)c12 | 97.6% (inactive)
COc1ccc(-c2nc(Nc3ccccc3S(N)(=O)=O)c3ccccc3n2)cc1 | 23% (inactive)
COc1cc(/C=C/C(=O)c2ccc(NC(=O)CSc3nnc(-c4c[nH]c5ccccc45)n3-c3ccccc3)cc2)cc(OC)c1OC | 35.3% (inactive)
O=C(CSc1nnc(-c2ccc3nc(-c4ccc(Cl)cc4)[nH]c3c2)o1)Nc1ccc(Br)cc1 | 3.26% (active)
Cc1ccn2c(C(=O)c3ccccc3)cc(-c3cc(-c4ccc(N(C)C)cc4)c(C#N)c(N)n3)c2c1 | 75.9% (inactive)
O=C1c2ccccc2C(=O)c2c1c(C(=O)c1ccc(Cl)cc1)n1c2ccc2c3ccccc3ccc21 | 104% (inactive)
Cn1c(O)c(N=Nc2nc(-c3cc4ccccc4oc3=O)cs2)c2cc(Br)ccc21 | 71.7% (inactive)
Cn1cc(-c2cc(N)n3nc(-c4c[nH]c5ccc(Br)cc45)cc3n2)c2cccnc21 | -23.6% (active)
COc1ccc2c3nc4cc(C)c(C)cc4nc3n(CCN(C)C)c2c1 | 9.88% (active)
O=C(CSc1nnc(-c2c[nH]c3ccccc23)n1-c1ccccc1)c1ccc(Br)cc1 | 90.8% (inactive)
OCc1[nH]nc2cc(Nc3ncc4ccc(Br)c(OC5CCC(O)CC5)c4n3)ccc12 (centres undefined) | 3.06% (active)
Cc1cc(C)nc(NS(=O)(=O)c2ccc(N/C(N)=N/c3nccc(-c4ccccc4)n3)cc2)n1 | 53.8% (inactive)
N#Cc1c(NC(=O)c2ccc(C(O)(C(F)(F)F)C(F)(F)F)cc2)sc2c1CCC(=O)C2 | -6.36% (active)
N#Cc1ccc(-c2nn(-c3ccc(C(=O)O)cc3)cc2CNc2cc(Cl)cc(C(F)(F)F)c2)cc1 | 1.72% (active)

Each molecule was assayed on RPMI-8226 leukemia in the same assay as above. Conditions: 10 µM.

SMILES | growth
O=C(NO)c1ccc(-c2nc3ccc4[nH]ncc4c3c3c2CCCC3)cc1 | -9.23% (active)
O=C(CNc1nc(-c2ccccc2)cs1)Nc1ccc(Cl)cc1 | 2.96% (active)
COc1cc2c3c(n(CCCN4CCOCC4)c(=O)c2cc1OC)-c1nc2c(cc1C3=O)OCO2 | 18.7% (inactive)
Cc1ccc(/C=C/C(=O)c2ccc(NC(=O)CSc3nnc(-c4c[nH]c5ccccc45)n3-c3ccccc3)cc2)c(C)c1 | 22.8% (inactive)
O=C(CN1CCN(c2ncnc3c2cnn3-c2ccccc2)CC1)Nc1nncs1 | -16.6% (active)
CC(=O)Oc1ccccc1C(=O)Oc1ccc(C(=O)/C=C/c2ccncc2)cc1 | 13.6% (inactive)
O=C(NC(=S)N1CCN(c2ncnc3c2cnn3-c2ccccc2)CC1)c1ccc(Cl)cc1 | 69.1% (inactive)
C/C(=N\N=C\c1ccc(N(C)C)cc1)c1ccc2c(c1)Nc1ccccc1S2 | 48.5% (inactive)
COC(=O)C[C@](O)(CCCC(C)(C)O)C(=O)O[C@H]1C(OC)=C[C@@]23CCC(=O)N2CCc2cc4c(cc2[C@@H]13)OCO4 | 106% (inactive)
CN1CCN(Cc2ccc(NC(=O)c3cncc(C#Cc4cnc5ccc(N[C@H]6CCOC6)nn45)c3)cc2C(F)(F)F)CC1 | -35.1% (active)
CCOc1ccc(/C=N/NC(=O)Cn2nc(Cc3ccc([N+](=O)[O-])cc3)c3onc(C)c3c2=O)cc1 | 68.9% (inactive)
CN1CCN(c2ccc(C(=O)/C=C/c3ccc(OC(F)F)cc3)cc2)CC1 | 5.53% (active)
COc1ccc(C2N(c3ccc(Br)cc3)N=C(C(C)=O)N2[C@H]2[C@H](OC(C)=O)O[C@H](COC(C)=O)[C@@H](OC(C)=O)[C@@H]2OC(C)=O)cc1 (some centres undefined) | 41.1% (inactive)
CCOC(=O)C1=C(N)N(c2ccccc2)C2=C(C(=O)CC(C)(C)C2)C1c1ccc(Cl)cc1 (centres undefined) | 7.68% (active)
CCCn1c(=O)c2[nH]c(-c3ccc(OCc4nc5ccc(F)cc5[nH]4)cc3)nc2n(CCC)c1=O | 16.7% (inactive)
Cc1ccc(/C(CSc2nnc(-c3c[nH]c4ccccc34)n2-c2ccccc2)=N/O)cc1 | -19.1% (active)
CN1CCN(c2ccc(C(=O)/C=C/c3cc(C(F)(F)F)ccc3Cl)cc2)CC1 | 3.72% (active)
COc1ccc(C(=O)Nc2sc3c(c2C#N)CCC(=O)C3)cc1C(F)(F)F | 4.37% (active)
Cc1ccc(/C=C/C(=O)c2ccc(NC(=O)CSc3nnc(-c4c[nH]c5ccccc45)n3-c3ccccc3)cc2)cc1 | 4.29% (active)

SMILES | growth
COc1ccc(Nc2nc(N)n(Cc3cccc(Br)c3)n2)cc1 | 8.38% (active)
O=C1CCC(N2Cc3cc(NC(=O)COc4ccccc4)ccc3C2=O)C(=O)N1 (centres undefined) | 65% (inactive)
O=C(/C=C/Nc1ccccc1)c1ccc2c(c1)Nc1ccccc1S2 | 90.9% (inactive)
COc1cc2c(c(OC)c1OC)C(=O)CC(c1cccc(NC(=O)c3cccc(N)c3)c1)O2 (centres undefined) | 57.4% (inactive)
Cc1noc2c(Cc3ccc([N+](=O)[O-])cc3)nn(CC(=O)N/N=C/c3ccc(Br)cc3)c(=O)c12 | 91.2% (inactive)
COc1ccc(-c2nc(Nc3ccccc3S(N)(=O)=O)c3ccccc3n2)cc1 | 14.9% (inactive)
COc1cc(/C=C/C(=O)c2ccc(NC(=O)CSc3nnc(-c4c[nH]c5ccccc45)n3-c3ccccc3)cc2)cc(OC)c1OC | 6.57% (active)
O=C(CSc1nnc(-c2ccc3nc(-c4ccc(Cl)cc4)[nH]c3c2)o1)Nc1ccc(Br)cc1 | 0.539% (active)
Cc1ccn2c(C(=O)c3ccccc3)cc(-c3cc(-c4ccc(N(C)C)cc4)c(C#N)c(N)n3)c2c1 | 82.5% (inactive)
O=C1c2ccccc2C(=O)c2c1c(C(=O)c1ccc(Cl)cc1)n1c2ccc2c3ccccc3ccc21 | 101% (inactive)
Cn1c(O)c(N=Nc2nc(-c3cc4ccccc4oc3=O)cs2)c2cc(Br)ccc21 | 96.6% (inactive)
Cn1cc(-c2cc(N)n3nc(-c4c[nH]c5ccc(Br)cc45)cc3n2)c2cccnc21 | 3.37% (active)
COc1ccc2c3nc4cc(C)c(C)cc4nc3n(CCN(C)C)c2c1 | 9.26% (active)
O=C(CSc1nnc(-c2c[nH]c3ccccc23)n1-c1ccccc1)c1ccc(Br)cc1 | 54.4% (inactive)
OCc1[nH]nc2cc(Nc3ncc4ccc(Br)c(OC5CCC(O)CC5)c4n3)ccc12 (centres undefined) | 3.2% (active)
Cc1cc(C)nc(NS(=O)(=O)c2ccc(N/C(N)=N/c3nccc(-c4ccccc4)n3)cc2)n1 | 60.8% (inactive)
N#Cc1c(NC(=O)c2ccc(C(O)(C(F)(F)F)C(F)(F)F)cc2)sc2c1CCC(=O)C2 | 6.42% (active)
N#Cc1ccc(-c2nn(-c3ccc(C(=O)O)cc3)cc2CNc2cc(Cl)cc(C(F)(F)F)c2)cc1 | 1.01% (active)
